Screening results (PubChem)
In the library only some 5% were active in any assay of this set; here they are far more common.
ALR H2O2 inh = human ALR oxidase inhibition via reduced H2O2; inhibition, % (no concentration beside the values); P55789; AID 485317; hit rate 3.8% among 290,000; purified ALR, DTT oxidation, H2O2 HRP-luminol luminescence;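 active = mean replicate inhibition above about 79%, with every replicate also reaching it, limit read from the data; inconclusive = only one of the two criteria met; inactive = mean below limit and not every replicate reaching it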
Target sequence (P55789 whole entry, looked up): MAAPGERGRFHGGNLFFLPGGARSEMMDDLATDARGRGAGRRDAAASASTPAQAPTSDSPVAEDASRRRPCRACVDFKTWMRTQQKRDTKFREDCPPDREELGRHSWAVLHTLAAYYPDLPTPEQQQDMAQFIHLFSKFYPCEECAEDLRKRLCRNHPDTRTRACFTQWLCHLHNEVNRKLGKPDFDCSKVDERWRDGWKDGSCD
PREPL inhibitor = inhibitors of human prolyl oligopeptidase-like enzyme PREPL. Q4J6C6. recombinant PREPL, fluorescence polarization activity-based probe. inhibition, % at 5.96 µM. hit rate 0.68% among 320,000. AID 2751; in the data active = inhibition above about 43%;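 also: 0% = enzyme with DMSO and 100% = wells lacking enzyme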
CHT block = inhibits the human high affinity choline transporter | CHT-expressing cells, membrane potential dye, choline response; stronger effect = lower value | B-score at 10 µM | hit rate 0.86% among 310,000 | AID 488975;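 active = B-score over 3 SD under the library average, and starting fluorescence ratio not unusually high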;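 also: choline stimulus applied at its EC90 after an EC20 pre-addition; B-score computed on integrated fluorescence ratio after choline addition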
CHT allo act = allosterically activates the human high affinity choline transporter. hit rate 0.49% among 310,000. B-score at 10 µM. AID 488977. CHT-expressing cells, membrane potential dye, choline EC20; stronger effect = higher value; LV-AA mutant CHT in HEK293 cells. Q9GZV3;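 active = initial fluorescence not abnormally high and integrated response B-score, plate-corrected, over 3 SD above library mean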
AI-2 QS mod = modulates the Vibrio harveyi AI-2 quorum sensing system; Vibrio harveyi JMH597 AI-2 luminescence/OD600 ratio, 9 h; stronger effect = lower value; strain lacks LuxN and CqsS sensors; 0 = neutral-control median; activity change, % at 7.5 µM; hit rate 0.4% among 300,000; AID 2094; in the data active = activity change below about -75%, passing the limit was not always enough; inconclusive = no clear call, values can overlap the other calls;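 also: luminescence divided by OD600 gain over 9 h not by final OD600 alone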
Numbers without * were called inactive.

How did Cc1nc([N+](=O)[O-])c(Sc2nc3ccccc3[nH]2)n1Cc1ccccc1 do in these assays?
ALR H2O2 inh: 42; PREPL inhibitor: 7; CHT block: inactive; CHT allo act: inactive; AI-2 QS mod: 41

How did Nc1cc(C(=O)O)ccc1Nc1ccc(F)c(F)c1 do in these assays?
ALR H2O2 inh: 97*; PREPL inhibitor: 12; CHT block: inactive; CHT allo act: inactive

What do the screens show for `O=C(CN1CCN(c2ccc(F)cc2)CC1)NCc1ccc(F)cc1`?
PREPL inhibitor: -13; CHT block: inactive; CHT allo act: inactive; AI-2 QS mod: -11

How did O=C(NCc1ccc(Cl)cc1)c1n[nH]c([N+](=O)[O-])c1Cl do in these assays?
ALR H2O2 inh: 12; PREPL inhibitor: 7; CHT block: -8.5*; CHT allo act: inactive; AI-2 QS mod: 57

What do the screens show for `CCCOC(=O)C1=C(C)NC2=C(C(=O)CCC2)C1c1ccc(N(C)C)cc1` (stereo not given)?
ALR H2O2 inh: 91*; PREPL inhibitor: 7; CHT block: inactive; CHT allo act: inactive; AI-2 QS mod: 30

How did CCOC(=O)c1c(C)n(C)c2ccc(O)c(CN3CCCCC3)c12 do in these assays?
ALR H2O2 inh: 18; PREPL inhibitor: 12; CHT block: -13*; CHT allo act: inactive; AI-2 QS mod: -4

What do the screens show for `CC(C)n1cc(CN2CCN(CCc3ccccc3)C(CCO)C2)cn1` (stereo not given)?
ALR H2O2 inh: -13; PREPL inhibitor: 4; CHT block: inactive; CHT allo act: inactive; AI-2 QS mod: 35

What do the screens show for `O=Cc1ccccc1-c1cn(CCCOCc2ccccc2)nn1`?
ALR H2O2 inh: -1; PREPL inhibitor: 1; CHT block: inactive; CHT allo act: inactive; AI-2 QS mod: 21

Results for COc1ccc(C(=O)NNS(=O)(=O)c2ccc(OC)cc2)cc1 ?
ALR H2O2 inh: 87*; PREPL inhibitor: 5; CHT block: inactive; CHT allo act: inactive; AI-2 QS mod: -4

What do the screens show for `COC1=C/C(=C/c2c(N)n3c(nc2=O)sc2cc(S(C)(=O)=O)ccc23)C=CC1=O`?
ALR H2O2 inh: 99*; PREPL inhibitor: 1; CHT block: inactive; CHT allo act: inactive; AI-2 QS mod: 25

What do the screens show for `CCOC(=O)Nc1cccnc1Sc1ccc(Cl)cc1`?
ALR H2O2 inh: -23; PREPL inhibitor: -8; CHT block: inactive; CHT allo act: inactive; AI-2 QS mod: 17

Results for O=C(CN1CCN(S(=O)(=O)c2ccc(Br)cc2)CC1)c1ccc(O)c(O)c1 ?
ALR H2O2 inh: 96*; PREPL inhibitor: 2; CHT block: inactive; CHT allo act: inactive; AI-2 QS mod: -11

How did Cc1ccc(C(=O)NCC(c2ccco2)N2CCc3ccccc32)cc1 (stereo not given) do in these assays?
ALR H2O2 inh: 77*; PREPL inhibitor: -8; CHT block: inactive; CHT allo act: inactive; AI-2 QS mod: 21

What do the screens show for `O=C(Nc1ccc2c(c1)OCCO2)N1CCN(c2ccccc2)CC1`?
ALR H2O2 inh: 91*; PREPL inhibitor: 21; CHT block: inactive; CHT allo act: inactive; AI-2 QS mod: 40

How did Cc1ccc(NC(=O)CCC(=O)N/N=C/c2ccc(O)cc2)cc1 do in these assays?
ALR H2O2 inh: 95*; PREPL inhibitor: 1; CHT block: inactive; CHT allo act: inactive; AI-2 QS mod: -8

How did CC1(C)CC(=O)C2=C(C1)Nc1ccccc1NC2c1cccnc1 (stereo not given) do in these assays?
ALR H2O2 inh: inconclusive; PREPL inhibitor: -6; CHT block: inactive; CHT allo act: inactive; AI-2 QS mod: 18

What do the screens show for `Cc1ccc(CNC(=O)CSc2nc3c(sc4ccccc43)c(=O)n2CCCN2CCCC2)cc1`?
ALR H2O2 inh: 99*; PREPL inhibitor: -8; CHT block: inactive; CHT allo act: inactive; AI-2 QS mod: -4

How did COc1ccc(Cn2cc(C(=O)O)c(=O)c3ccccc32)cc1 do in these assays?
ALR H2O2 inh: -5; PREPL inhibitor: 0; CHT block: inactive; CHT allo act: inactive; AI-2 QS mod: 3

How did Cc1onc(C(=O)NC2CCCCC2)c1[N+](=O)[O-] do in these assays?
ALR H2O2 inh: 0; PREPL inhibitor: 3; CHT block: inactive; CHT allo act: inactive; AI-2 QS mod: -4

What do the screens show for `COCCn1c(SCC(=O)c2ccccc2)nc2c(c1=O)SC(C)C2` (stereo not given)?
ALR H2O2 inh: 99*; PREPL inhibitor: 31; CHT block: inactive; CHT allo act: inactive; AI-2 QS mod: 22

Results for CN(C(=O)c1ccc(COc2ccccc2Br)o1)c1ccccc1 ?
PREPL inhibitor: -3; CHT block: inactive; CHT allo act: inactive; AI-2 QS mod: 24

How did Cc1ccc(N2C(=O)C(CC(=O)Nc3cccc(F)c3)N(C3CC3)C2=O)cc1 (stereo not given) do in these assays?
ALR H2O2 inh: 79*; PREPL inhibitor: -1; CHT block: inactive; CHT allo act: inactive; AI-2 QS mod: 18

How did Cc1ccc2c(=O)n3c(nc2c1)C(Cc1ccccc1)NC(=O)c1cc(Cl)ccc1-3 (stereo not given) do in these assays?
ALR H2O2 inh: 1; PREPL inhibitor: 12

How did Oc1ccc(Br)cc1-c1nc2cnccn2c1NC1CCCC1 do in these assays?
ALR H2O2 inh: 94*; PREPL inhibitor: 3; CHT block: inactive; CHT allo act: inactive; AI-2 QS mod: 23

What do the screens show for `O=C(NNC1=NS(=O)(=O)c2ccccc21)c1ccc(Cl)cc1`?
ALR H2O2 inh: 89*; PREPL inhibitor: 1; CHT block: inactive; CHT allo act: inactive; AI-2 QS mod: 40

Results for COc1ccccc1C(=O)NC(=O)CSc1nnc(C)s1 ?
ALR H2O2 inh: 14; PREPL inhibitor: -3; CHT block: inactive; CHT allo act: inactive; AI-2 QS mod: 12

What do the screens show for `CS(=O)(=O)c1ccc2c(c1)sc1nc(=O)c(/C=C3/C=CC(=O)C(O)=C3)c(N)n12`?
ALR H2O2 inh: 90*; PREPL inhibitor: 16; CHT block: inactive; CHT allo act: inactive; AI-2 QS mod: 8

Results for CNc1nc2c3ccccc3n(C(C)=O)c2s1 ?
PREPL inhibitor: 2; CHT block: inactive; CHT allo act: inactive; AI-2 QS mod: 13

What do the screens show for `O=C(CSc1nnc2ccccn12)c1ccc(Cl)cc1`?
ALR H2O2 inh: 85*; PREPL inhibitor: 5; CHT block: inactive; CHT allo act: inactive; AI-2 QS mod: 20

How did S=c1[nH]nc(C2CCCCC2)n1/N=C/c1cccs1 do in these assays?
ALR H2O2 inh: 96*; PREPL inhibitor: 5; CHT block: inactive; CHT allo act: inactive; AI-2 QS mod: 9

How did COc1cc(OC)c(NC(C)C(=O)N2CCCC2)cc1Cl (stereo not given) do in these assays?
ALR H2O2 inh: 79*; PREPL inhibitor: 7; CHT block: -8.7*; CHT allo act: inactive; AI-2 QS mod: 21

What do the screens show for `Cc1nnc(C)c2c(C)n(-c3ccccc3N)c(C)c12`?
ALR H2O2 inh: -46; PREPL inhibitor: 19; CHT block: inactive; CHT allo act: inactive; AI-2 QS mod: -1

Results for COc1ccc(S(=O)(=O)Cc2ccc(C(=O)NCCCN(C)c3ccccc3)o2)cc1 ?
ALR H2O2 inh: 99*; PREPL inhibitor: 13; CHT block: inactive; CHT allo act: inactive; AI-2 QS mod: 16

How did COc1cccc(CNC(=O)COC(=O)CCc2cc(OC)c(OC)c(OC)c2)c1 do in these assays?
ALR H2O2 inh: -14; PREPL inhibitor: 0
